# Data from PubChem BioAssay (NCATS).
# Results filed as inconclusive are left out. Entries that show only a call come without a potency. Active and inactive are the calls of the source. Unless noted, calls come from the whole dose curve; as a rule, active = well fitted curve in the direction sought with a large enough effect; inconclusive = small, poorly fitted or top-dose-only effect, or another doubt; inactive = no such curve, though single readings can be large; an effect the other way counts as inactive or inconclusive.
# Target: Calcium and integrin-binding protein 1 (Homo sapiens) (UniProt Q99828)
# Assay: Primary qHTS for Identification of Calcium Integrin Binding Protein 1 (CIB1) Competitor (AID 1508620);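 note: GST tagged CIB1 binding a fluorescein labelled alphaIIb integrin peptide tracer; top concentration of the series differs between compounds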
# Conditions: CIB1-GST / FITC-alphaIIb peptide fluorescence polarization; series mostly up to 114 µM
# Method in brief: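 CIB1-GST (1 uM final) and compound incubated 15 min at room temperature before adding FITC-alphaIIb peptide tracer (100 nM final). Competition for binding read by fluorescence polarization (ex 480, em 540) after another 15 min at room temperature.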
# Calcium and integrin-binding protein 1 (Homo sapiens), sequence (Q99828 whole entry, looked up): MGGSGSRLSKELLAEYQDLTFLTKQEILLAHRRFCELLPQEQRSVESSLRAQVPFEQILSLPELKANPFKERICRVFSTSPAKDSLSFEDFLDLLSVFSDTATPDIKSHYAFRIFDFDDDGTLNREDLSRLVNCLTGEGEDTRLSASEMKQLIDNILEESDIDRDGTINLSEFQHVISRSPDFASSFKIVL
row,SMILES,Potency
1,CNCC[C@@H](Oc1ccccc1C)c1ccccc1,inactive
2,COc1cc(N)c(Cl)cc1C(=O)NC1CCN(CCCOc2ccc(F)cc2)CC1OC (configuration not stated),inactive
3,c1ccc(OCc2ccc(CCCN3CCOCC3)cc2)cc1,inactive
4,CCCCCCCCCCCCCCCCOP(=O)([O-])OCC[N+](C)(C)C,inactive
5,O=c1[nH]c(=O)n([C@H]2C[C@H](O)[C@@H](CO)O2)cc1C(F)(F)F,inactive
6,CCCCCCc1ccc(O)cc1O,inactive
7,CCN(CCCc1ccccc1)CCCc1ccccc1,inactive

# Tested on: not listed separately
# Assay: Counterscreen qHTS for small molecule stabilizers of the endoplasmic reticulum resident proteome: GLuc-NoTag assay (AID 1508627);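 note: SH-SY5Y cells given compound then 100 nM thapsigargin to empty ER calcium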
# Conditions: Gaussia luciferase NoTag secretion counterscreen, luminescence, thapsigargin 100 nM for final 4 h; series mostly up to 76.4 µM
# Method in brief: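 Counterscreen line: SH-SY5Y-GLuc-NoTag cells, treated with compound 19 hr before a 4 hr, 100 nM thapsigargin calcium depletion. Secreted Gaussia luciferase in the medium was measured by luminescence after coelenterazine was added (0.07x final), with cells unlysed.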
row,SMILES,outcome
1,O=C(Nc1ccc(Oc2ccc(Cl)cc2)c(Cl)c1)c1cc(I)cc(I)c1O,inactive
2,CCCOC(C(=O)OC1CCN(C)CC1)(c1ccccc1)c1ccccc1,inactive
3,CN1CCN(C(c2ccccc2)c2ccccc2)CC1,inactive

# Tested on: not listed separately
# Assay: Primary qHTS for small molecule stabilizers of the endoplasmic reticulum resident proteome: Secreted ER Calcium Modulated Protein (SERCaMP) assay (AID 1508630)
# Conditions: SH-SY5Y GLuc-SERCaMP (Gaussia luciferase released on ER calcium loss) secretion, thapsigargin, luminescence; series mostly up to 38.4 µM
# Method in brief: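 The SH-SY5Y reporter protocol was run at 3 concentrations up to 38.3 uM (primary) or 11 concentrations (follow-up): 16 h compound, 100 nM thapsigargin for 4 h, then extracellular luciferase luminescence.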
row,SMILES,Potency
1,Cc1onc(-c2c(Cl)cccc2Cl)c1C(=O)N[C@@H]1C(=O)N2[C@@H]1SC(C)(C)[C@@H]2C(=O)O,inactive
2,COc1cc(-c2ccc(=O)[nH]n2)ccc1OC(F)F,inactive
3,CCN(CCCCOC(=O)c1ccc(OC)c(OC)c1)C(C)Cc1ccc(OC)cc1 (configuration not stated),inactive
4,C[C@]12CCC(=O)C=C1CC[C@H]1[C@@H]3CC[C@](O)(C(=O)CO)[C@@]3(C)C[C@H](O)[C@@]12F,inactive
5,O=C1c2ccccc2C(=O)C1c1ccccc1,inactive
6,Oc1c(I)cc(I)c2cccnc12,inactive
7,CN1C(CCl)Nc2cc(Cl)c(S(N)(=O)=O)cc2S1(=O)=O (configuration not stated),inactive
8,CC1=C(C(=O)O)N2C(=O)[C@@H](NC(=O)[C@H](N)c3ccc(O)cc3)[C@H]2SC1,inactive
9,Cc1cc(N)c2cc(NC(=O)Nc3ccc4nc(C)cc(N)c4c3)ccc2n1,inactive
10,CN(C)/N=N/c1nc[nH]c1C(N)=O,inactive
11,C=C1C(=C/C=C2\CCC[C@]3(C)[C@@H]([C@H](C)/C=C/[C@@H](O)C4CC4)CC[C@@H]23)C[C@@H](O)C[C@@H]1O,inactive
12,COc1cccc2c1C(=O)c1c(O)c3c(c(O)c1C2=O)C[C@@](O)(C(C)=O)C[C@@H]3O[C@H]1C[C@H](N)[C@H](O)[C@H](C)O1,inactive
13,CCCC(=O)O[C@]1(C(=O)CO)CC[C@H]2[C@@H]3CCC4=CC(=O)CC[C@]4(C)[C@H]3[C@@H](O)C[C@@]21C,inactive
14,COc1cc(NS(C)(=O)=O)ccc1Nc1c2ccccc2nc2ccccc12,inactive
15,CC(=O)OCC(=O)[C@@]12N=C(C)O[C@@H]1C[C@H]1[C@@H]3CCC4=CC(=O)C=C[C@]4(C)[C@H]3[C@@H](O)C[C@@]12C,inactive
16,Cc1ccnc(NS(=O)(=O)c2ccc(N)cc2)n1,inactive
17,CC(O)C(=O)O (configuration not stated),inactive
18,CCCCC(CC)CN=C(N)NC(N)=NCCCCCCN=C(N)NC(N)=NCC(CC)CCCC (configuration not stated),inactive
19,COC(=O)[C@H]1[C@H]2C[C@H]3c4[nH]c5ccccc5c4CCN3C[C@H]2CC[C@@H]1O,inactive
20,C/C=C/c1ccc(OC)cc1,inactive
21,CCCCOc1ccc(C(=O)CCN2CCCCC2)cc1,inactive
22,Clc1ccc2c(c1)CCc1cccnc1C2=C1CCNCC1,inactive
23,COCc1c(C(C)C)nc(C(C)C)c(/C=C/[C@@H](O)C[C@@H](O)CC(=O)O)c1-c1ccc(F)cc1,inactive
24,C[C@]12CC[C@@H]3c4ccc(O)cc4CC[C@H]3[C@@H]1C[C@@H](O)[C@@H]2O,inactive

# Tested on: not listed separately
# Assay: A High-Content qHTS Against Drug Library for the Identification of Small Molecules that Inhibit DYT1 Early Onset Primary Dystonia-Associated Cell Pathology (AID 1645839; calls by dose curve; note: potency is the fitted concentration of half-maximal effect)
# Conditions: HEK293 Flp-In EGFP-delE TorsinA, punctate imaging, 48 h; series mostly up to 46.1 µM
# Method in brief: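 High-content imaging quantified EGFP-TorsinA mislocalization in HEK293-derived cells inducibly expressing DYT1 mutant torsinA, after 48 h exposure to compound given together with tetracycline induction. Cell count served as a toxicity channel alongside %pathology.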
row,SMILES,Potency
1,Cc1onc(-c2c(Cl)cccc2Cl)c1C(=O)N[C@@H]1C(=O)N2[C@@H]1SC(C)(C)[C@@H]2C(=O)O,inactive
2,COc1cc(-c2ccc(=O)[nH]n2)ccc1OC(F)F,inactive
3,CCN(CCCCOC(=O)c1ccc(OC)c(OC)c1)C(C)Cc1ccc(OC)cc1 (configuration not stated),inactive
4,C[C@]12CCC(=O)C=C1CC[C@H]1[C@@H]3CC[C@](O)(C(=O)CO)[C@@]3(C)C[C@H](O)[C@@]12F,inactive
5,O=C1c2ccccc2C(=O)C1c1ccccc1,inactive
6,CN1C(CCl)Nc2cc(Cl)c(S(N)(=O)=O)cc2S1(=O)=O (configuration not stated),inactive
7,CC1=C(C(=O)O)N2C(=O)[C@@H](NC(=O)[C@H](N)c3ccc(O)cc3)[C@H]2SC1,inactive
8,CN(C)/N=N/c1nc[nH]c1C(N)=O,inactive
9,COc1cccc2c1C(=O)c1c(O)c3c(c(O)c1C2=O)C[C@@](O)(C(C)=O)C[C@@H]3O[C@H]1C[C@H](N)[C@H](O)[C@H](C)O1,1.58 µM (active)
10,CCCC(=O)O[C@]1(C(=O)CO)CC[C@H]2[C@@H]3CCC4=CC(=O)CC[C@]4(C)[C@H]3[C@@H](O)C[C@@]21C,inactive
11,CC(=O)OCC(=O)[C@@]12N=C(C)O[C@@H]1C[C@H]1[C@@H]3CCC4=CC(=O)C=C[C@]4(C)[C@H]3[C@@H](O)C[C@@]12C,inactive
12,Cc1ccnc(NS(=O)(=O)c2ccc(N)cc2)n1,inactive
13,CC(O)C(=O)O (configuration not stated),inactive
14,CCCCC(CC)CN=C(N)NC(N)=NCCCCCCN=C(N)NC(N)=NCC(CC)CCCC (configuration not stated),11.2 µM (active)
15,C/C=C/c1ccc(OC)cc1,inactive
16,CCCCOc1ccc(C(=O)CCN2CCCCC2)cc1,10 µM (active)
17,CN1CCN(C(c2ccccc2)c2ccccc2)CC1,inactive
18,C[C@]12CC[C@@H]3c4ccc(O)cc4CC[C@H]3[C@@H]1C[C@@H](O)[C@@H]2O,inactive
